Compound activity from PubChem BioAssay.
A selection: hits, their analogues and other compounds. The true share with any hit is near 10%.
HP1b binding inh = blocks HP1-beta chromodomain binding to methylated histone tails; Potency, µM (doses to about 114 µM), without a hit: at the top dose activity change, negative = inhibition, actives largely listed as inhibitors; P83916; 390,000 compounds, 0.56% hits; AlphaScreen HP1-beta / biotin-H3K9me3 peptide binding; note: potency is the fitted concentration of half-maximal effect; nearly all actives have a fitted effect of over 70% in size
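Compound inhibition of the preformed complex between 50 nM HP1-beta and 50 nM biotinylated H3K9me3 peptide was read by AlphaScreen. Buffer was PBS pH 7.4 with 0.01% Tween-20. Incubations ran 30 min at room temperature, with 10 ug/mL donor/acceptor beads.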
G9a inh = blocks human histone lysine methyltransferase G9a; Q96KQ7; 350,000 compounds, 8.8% hits; G9a H3K9 monomethylation, AlphaScreen, 2 h; Potency, µM (series often up to 102 µM), for inactives: at the highest dose activity, negative = inhibition, usual class: inhibitors; AID 504332; note: potency is the fitted concentration of half-maximal effect; % is set by controls: 0 for no effect and ±100 for the full control effect; nearly all actives have a fitted effect of over 75% in size
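Using a bead-based AlphaScreen, monomethylated H3K9 product from 2 h room-temperature reactions (G9a 20 nM, peptide 500 nM, SAM 20 uM) was detected with 0.5 ug/mL rabbit anti-H3K9me1 antibody.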
BAZ2B inh = blocks human BAZ2B | Potency, µM (doses to about 114 µM), without a hit: top-dose activity change, negative = inhibition, most hits filed as inhibitors | Q9UIF8 | AlphaScreen BAZ2B-H3K14Ac peptide displacement | 360,000 compounds, 4.4% hits; note: potency is the fitted concentration of half-maximal effect; % is set by controls: 0 for no effect and ±100 for the full control effect; nearly all actives have a fitted effect of over 60% in size
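BAZ2B 50 nM plus b-H3(5-23)K14Ac 50 nM, PBS pH 7.4/0.01% Tween-20, 30 min RT; compound added (max 110 uM), 30 min RT; streptavidin donor/Ni-chelate acceptor beads 10 ug/mL final, 20 min dark; AlphaScreen read.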
CtBP-E1A inh = inhibitors of CtBP/E1A interaction. AlphaScreen GST-E1A/His-CtBP binding, 1536-well; stronger effect = lower value. AID 651724. 340,000 compounds, 0.49% hits. activity change, % (concentration not given with the values); in the data active = activity change below about -65%; inconclusive = mostly about -30% to -63%; note: % is set by controls: 0 for no effect and ±100 for the full control effect
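Steps: dispense buffer (Tris pH 8.0, NaCl 300 mM, TCEP 1 mM, BSA, Tween 20); add 5X protein mix (GST-E1A, His-CtBP, 125 nM each); pin 23 nL compound; 2 h at 37 °C, dark; add 5X beads (50 ug/mL); 1 h; read.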
Six1-Eya2 inh = blocks human Six1 binding to Eya2. Q15475+O00167. 360,000 compounds, 0.56% hits. AlphaScreen GST-Six1/His-Eya2 binding, biochemical; stronger effect = lower value. activity change, % (no concentration beside the values). AID 651725; in the data active = activity change below about -65%; inconclusive = mostly about -30% to -63%; note: % is set by controls: 0 for no effect and ±100 for the full control effect
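GST-Six1 + His-Eya2 (5X stock: 250/500 nM); Tris pH 8.0, 300 mM NaCl, 0.05% BSA, 0.02% Tween 20; GSH donor/Ni acceptor beads; 1 h 37 °C dark; AlphaScreen readout.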
JMJD2A Tudor = JMJD2A Tudor domain (human) inhibition. Potency, µM (titrated, usually from 114 µM), for inactives: at the top dose activity change, negative = inhibition, hits mostly inhibitors. O75164. AID 504339. 390,000 compounds, 4.4% hits. AlphaScreen JMJD2A-Tudor / H3K4me3 peptide binding; note: potency is the fitted concentration of half-maximal effect; % is set by controls: 0 for no effect and ±100 for the full control effect; nearly all actives have a fitted effect of over 50% in size
Target sequence (O75164 whole entry, looked up, the tested form may be a part): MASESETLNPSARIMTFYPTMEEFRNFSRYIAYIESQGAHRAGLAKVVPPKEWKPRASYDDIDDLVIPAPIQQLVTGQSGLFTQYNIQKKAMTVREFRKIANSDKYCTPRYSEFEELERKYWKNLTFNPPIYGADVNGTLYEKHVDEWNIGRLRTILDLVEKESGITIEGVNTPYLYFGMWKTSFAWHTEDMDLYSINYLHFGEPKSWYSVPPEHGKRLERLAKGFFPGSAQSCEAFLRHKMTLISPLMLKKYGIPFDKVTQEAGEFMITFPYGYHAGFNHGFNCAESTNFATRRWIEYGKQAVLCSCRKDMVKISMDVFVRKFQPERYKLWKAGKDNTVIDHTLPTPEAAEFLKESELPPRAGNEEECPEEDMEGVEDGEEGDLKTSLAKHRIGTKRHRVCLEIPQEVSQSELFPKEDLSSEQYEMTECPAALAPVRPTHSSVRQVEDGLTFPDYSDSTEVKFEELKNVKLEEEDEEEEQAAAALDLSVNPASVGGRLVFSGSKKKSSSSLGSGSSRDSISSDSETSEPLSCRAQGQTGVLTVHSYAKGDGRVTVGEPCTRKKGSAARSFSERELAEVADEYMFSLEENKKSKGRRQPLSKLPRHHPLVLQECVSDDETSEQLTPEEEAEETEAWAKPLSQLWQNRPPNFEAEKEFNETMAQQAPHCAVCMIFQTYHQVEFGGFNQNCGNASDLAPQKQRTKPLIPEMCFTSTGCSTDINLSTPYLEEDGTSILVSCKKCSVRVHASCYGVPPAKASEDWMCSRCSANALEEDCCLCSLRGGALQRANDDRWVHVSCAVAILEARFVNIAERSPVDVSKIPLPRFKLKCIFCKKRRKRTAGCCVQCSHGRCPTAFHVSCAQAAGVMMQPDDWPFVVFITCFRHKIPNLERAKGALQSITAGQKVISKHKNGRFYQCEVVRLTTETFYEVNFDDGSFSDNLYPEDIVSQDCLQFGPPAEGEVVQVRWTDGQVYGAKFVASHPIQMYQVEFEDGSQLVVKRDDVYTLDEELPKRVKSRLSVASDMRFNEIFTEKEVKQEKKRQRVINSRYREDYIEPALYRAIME
Active calls of the source: *; ? = inconclusive; nt = no result shown; [ ] = another dose, or the depositor's remark. Unless noted, calls come from the whole dose curve; as a rule, active = well fitted inhibition curve with a large enough effect; inconclusive = small, poorly fitted or top-dose-only effect; inactive = no such curve, though single readings can be large or run the other way.

SMILES	HP1b binding inh	G9a inh	BAZ2B inh	CtBP-E1A inh	Six1-Eya2 inh	JMJD2A Tudor
CCN(C(=O)Cc1c(C(=O)O)[nH]c2ccccc12)c1ccc(OC)cc1	29%	?	-9%	2	9	-13%
O=C(CNS(=O)(=O)c1ccccc1)NCc1ccco1	28%	79µM*	-32%	8	0	0%
Cc1ccc2c(c1)NC(=O)C(CC(=O)NCc1cccnc1)O2 (stereo not drawn)	44%	32µM*	3%	6	0	-8%
CC1=NN(c2nc(-c3ccc(C)cc3)cs2)C(=O)C1N=Nc1ccccc1O (stereo not drawn)	2%	nt	?	-8	-29	?
O=S(=O)(NCc1ccccc1)c1ccc(NC(=S)NCc2ccco2)cc1	-16%	50µM*	?	nt	4	?
O=S(=O)(Nc1cccc(Cl)c1)c1ccc2[nH]c3c(c2c1)CCCCCC3	-4%[57 µM]	-9%[59 µM]	?	nt	nt	?
COc1ccc(NC(=O)CSc2sc3c(O)cc(=O)[nH]c3c2C#N)c(OC)c1	?	79µM*	79µM*	-1	-18	?
CC(=O)Nc1ccc(NCCc2ccco2)cc1	nt	nt	nt	3	-2	nt
Cc1ccc2oc(=O)c(/C=C(\O)c3ccccc3)nc2c1	61%	7.9µM*	-32%	4	3	-23%
O=C(Nc1ccccc1-c1nc2ccccc2s1)c1cc(Cl)cc(Cl)c1	12%[57 µM]	20%[59 µM]	6%	nt	nt	4%
CSc1oc(-c2ccco2)nc1S(=O)(=O)c1ccc(Br)cc1	28%	40µM*	-32%	-5	-2	-33%
CC1CCCCN1S(=O)(=O)c1ccc(S(=O)(=O)N2CCCC2)cc1 (stereo not drawn)	37%	?	-12%	5	9	-5%
Cc1ccc(OCCSc2nc3ccc(NC(=O)c4ccc5c(c4)OCO5)cc3s2)cc1	28%	-5%[59 µM]	-7%	nt	nt	-8%
O=C(NC(NNc1ccc([N+](=O)[O-])cc1)(C(F)(F)F)C(F)(F)F)c1ccccc1Cl	-23%	?	?	-13	-17	?
Cc1ccc(NC(=O)CN2C(=O)S/C(=C/c3ccc(-c4cccc(C(=O)O)c4)o3)C2=O)cc1	?	nt	16µM*	3	6	45µM*
O=[N+]([O-])c1ccccc1S(=O)(=O)N1CCN(c2ccccn2)CC1	26%	nt	5%[57.1 µM]	nt	-1	-31%
CN1CCN(CC(=O)Nc2ccc(Oc3ccccc3)cc2)CC1	17%	13%[12.7 µM]	7%	-7	0	-14%
COC(=O)c1sccc1-c1ccc(C(N)=O)o1	nt	50µM*	?	nt	nt	nt
COC(=O)c1ccnc(/C=N/O)c1	-3%	?	50µM*	-28	-19	35µM*
Nc1nnc(SCC(=O)Nc2cccc(S(N)(=O)=O)c2)s1	44%	-37%	1%	5	-3	-9%
CCN(CC)c1ccc(NC(=O)c2cnc3ccccn3c2=O)c(C)c1	?	1.8µM*	?	-19	-8	45µM*
CCCCCNS(=O)(=O)c1ccc(N2CCCCS2(=O)=O)cc1	28%	7%[12.7 µM]	-7%	nt	nt	4%
C/C=C/CSc1nc2c(c(=O)[nH]c(=O)n2C)n1CCC	5%	-12%[59 µM]	nt	11	-8	-11%
CC(=O)c1ccc(NC(=S)NNC(=O)NC2CCCCC2)cc1	-16%	8.9µM*	?	-1	1	-28%
COc1ccc(N2C(=O)CC(Nc3ccc(C(=O)O)cc3)C2=O)cc1OC (stereo not drawn)	62%	40µM*	-17%	2	2	10%
SMILES	HP1b binding inh	G9a inh	BAZ2B inh	CtBP-E1A inh	Six1-Eya2 inh	JMJD2A Tudor
CCCCC(=O)Nc1nnc(S(=O)(=O)N(C)Cc2ccccc2)s1	35%	-32%[59 µM]	2%	nt	nt	-8%
Cc1cc(=S)c2cccc(C)c2[nH]1	-16%	56µM*	-30%	-8	-6	-20%
Cc1cccc(-c2nc(C)c(CCNC(=O)C(=O)Nc3ccccc3C#N)s2)c1	23%[57 µM]	12%[59 µM]	1%	nt	nt	-29%
C#CCOCCOCCOCCNc1nc(N2CCN(C(=O)[C@H]([C@@H](C)CC)n3cc(CCC(=O)O)nn3)CC2)nc(N2CCN(C(=O)[C@H](Cc3ccc(O)cc3)n3cc(CCO)nn3)CC2)n1	33%	nt	nt	2	-5	?
O=c1[nH]c(CSc2ncc(C(F)(F)F)cc2Cl)nc2ccccc12	28%	-30%	-12%	2	4	-10%
CCN(CC)c1ccc(NC(=O)CN2C(=O)c3cccnc3Oc3ccccc32)c(C)c1	-20%	8.9µM*	?	nt	nt	?
Cc1noc(C)c1-c1ccc2ncnc(NCCN3CCOCC3)c2c1	nt	-41%[0.501 µM]	nt	nt	nt	nt
COc1ccc(-c2csc(NC(=O)CS(=O)(=O)c3ccccc3)n2)cc1	4%	45µM*	-10%	-1	-5	-27%
CC(C)CN1CCC2(CC1)CCN(S(=O)(=O)c1ccccc1)CC2	nt	-22%[12.7 µM]	nt	nt	nt	nt
CC(C)(C)c1ccc(O)c(N=Cc2cc3c(cc2[N+](=O)[O-])OCO3)c1	?	6%[0.501 µM]	50µM*	-12	-25	?
CCCCNC(=O)c1ccc2c(c1)NC(=O)C(CS(=O)(=O)Cc1cccc(C)c1)N2 (stereo not drawn)	48%	14µM*	10%[57.1 µM]	nt	nt	-12%
Cc1ccc(C(=O)NNC(=O)CSc2nnc3c(n2)[nH]c2ccc(F)cc23)cc1	-41%	nt	?	?	?	20µM*
Cn1nc(SCC(=O)O)sc1=S	40%	-26%[59 µM]	1%	8	1	-5%
Cc1ccc(OCC(=O)N(Cc2ccc(N(C)C)cc2)C2CCS(=O)(=O)C2)cc1C (stereo not drawn)	?	nt	45µM*	-9	5	?
O=C(O)CNC(=O)CC1S/C(=N/N=C/c2ccccc2O)NC1=O (stereo not drawn)	14%	8%	50µM*	nt	-16	?
O=C(Nc1nnc(-c2ccco2)o1)c1ccc(S(=O)(=O)N2CCCCC2)cc1	nt	nt	nt	0	-13	nt
CCOC(=O)c1[nH]c2ccc(OC)cc2c1NC(=S)N1CCN(c2ccccc2OC)CC1	-18%	79µM*	-39%	-28	-22	?
Cc1ccccc1Cn1cc(NC(=O)c2cc(C3CC3)on2)cn1	6%[57 µM]	40µM*	?	nt	2	-16%
Cc1cccc(N2CCN(C(=O)c3c(C)oc4ncnc(N5CCCCC5)c34)CC2)c1C	5%	-45%[59 µM]	-21%[57.1 µM]	nt	nt	-27%
COc1cccc(NCc2cccn2-c2nnc(N3CCC(C)CC3)s2)c1	16%	?	-2%[57.1 µM]	nt	nt	-28%
